Experimental data as given in the supplement of paper PMC8975748.
Where a name gives a salt, the structure may show the parent alone. ± gives the standard deviation of the averaged measurements.

How the values were obtained:
[1] = test system: Saccharomyces cerevisiae BY4741 SeMeCo community; assay: mean cell size (pixel area) (pixels); higher = larger cells; settings: 10 µM; 24 h; SM minimal medium
In short: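 Mean cell pixel area per well was measured in a four-plasmid fluorescent community of Saccharomyces cerevisiae BY4741, where every plasmid complements one auxotrophy and carries a fluorescent marker. Cells from an overnight preculture at OD600 = 1.0 were diluted to OD600 = 0.3 and dispensed at 70 µl into 384-well plates acoustically predosed with drug to a final 10 µM in SM medium. Incubation lasted 24 h, followed by paraformaldehyde fixation, automated confocal imaging and analysis in Harmony. Reported figures are averaged over 3 replicates. Same SeMeCo high-content imaging drug screen: Selleck FDA-approved drugs at 10 µM, 24 h in SM medium, 384-well plates, 3 replicates.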

[2] = test system: Saccharomyces cerevisiae BY4741 SeMeCo community; assay: z-score of prototroph abundance vs DMSO median; higher = larger share of this subpopulation than in DMSO controls; settings: 10 µM; 24 h; SM minimal medium; subpopulation (auxotrophy): Prototroph
In short: (§1)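 Cells of a Saccharomyces cerevisiae BY4741 community, carrying four plasmids that each restored one auxotrophy and encoded a distinct fluorescent protein, were pre-grown overnight to OD600 1.0 and diluted to 0.3. A 70 µl volume was added to 384-well plates acoustically predosed with library drugs (10 µM final) and grown 24 h in minimal SM medium. After paraformaldehyde fixation, automated confocal microscopy was used, with single-auxotroph fluorescent strains for thresholds and autofluorescence correction. The abundance of each subpopulation was scored as a z-score against the vehicle-well median.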

[3] = test system: Saccharomyces cerevisiae BY4741 SeMeCo community; assay: z-score of subpopulation abundance vs DMSO median, subpopulation auxotrophic for M; higher = larger share of this subpopulation than in DMSO controls; settings: 10 µM; 24 h; SM minimal medium; subpopulation (auxotrophy): M
In short: as §1

[4] = test system: Saccharomyces cerevisiae BY4741 SeMeCo community; assay: z-score of subpopulation abundance vs DMSO median, subpopulation auxotrophic for U; higher = larger share of this subpopulation than in DMSO controls; settings: 10 µM; 24 h; SM minimal medium; subpopulation (auxotrophy): U
In short: as §1

[5] = test system: Saccharomyces cerevisiae BY4741 SeMeCo community; assay: z-score of subpopulation abundance vs DMSO median, subpopulation auxotrophic for H; higher = larger share of this subpopulation than in DMSO controls; settings: 10 µM; 24 h; SM minimal medium; subpopulation (auxotrophy): H
In short: as §1

[6] = test system: Saccharomyces cerevisiae BY4741 SeMeCo community; assay: z-score of subpopulation abundance vs DMSO median, subpopulation auxotrophic for LU; higher = larger share of this subpopulation than in DMSO controls; settings: 10 µM; 24 h; SM minimal medium; subpopulation (auxotrophy): LU
In short: as §1

[7] = test system: Saccharomyces cerevisiae BY4741 SeMeCo community; assay: z-score of subpopulation abundance vs DMSO median, subpopulation auxotrophic for LM; higher = larger share of this subpopulation than in DMSO controls; settings: 10 µM; 24 h; SM minimal medium; subpopulation (auxotrophy): LM
In short: as §1

[8] = test system: Saccharomyces cerevisiae BY4741 SeMeCo community; assay: z-score of subpopulation abundance vs DMSO median, subpopulation auxotrophic for HM; higher = larger share of this subpopulation than in DMSO controls; settings: 10 µM; 24 h; SM minimal medium; subpopulation (auxotrophy): HM
In short: as §1

[9] = test system: Saccharomyces cerevisiae BY4741 SeMeCo community; assay: z-score of subpopulation abundance vs DMSO median, subpopulation auxotrophic for HU; higher = larger share of this subpopulation than in DMSO controls; settings: 10 µM; 24 h; SM minimal medium; subpopulation (auxotrophy): HU
In short: as §1

[10] = test system: Saccharomyces cerevisiae BY4741 SeMeCo community; assay: z-score of subpopulation abundance vs DMSO median, subpopulation auxotrophic for UM; higher = larger share of this subpopulation than in DMSO controls; settings: 10 µM; 24 h; SM minimal medium; subpopulation (auxotrophy): UM
In short: as §1

[11] = test system: Saccharomyces cerevisiae BY4741 SeMeCo community; assay: z-score of subpopulation abundance vs DMSO median, subpopulation auxotrophic for HL; higher = larger share of this subpopulation than in DMSO controls; settings: 10 µM; 24 h; SM minimal medium; subpopulation (auxotrophy): HL
In short: as §1

[12] = test system: Saccharomyces cerevisiae BY4741 SeMeCo community; assay: z-score of subpopulation abundance vs DMSO median, subpopulation auxotrophic for HLM; higher = larger share of this subpopulation than in DMSO controls; settings: 10 µM; 24 h; SM minimal medium; subpopulation (auxotrophy): HLM
In short: as §1

[13] = test system: Saccharomyces cerevisiae BY4741 SeMeCo community; assay: z-score of subpopulation abundance vs DMSO median, subpopulation auxotrophic for HUM; higher = larger share of this subpopulation than in DMSO controls; settings: 10 µM; 24 h; SM minimal medium; subpopulation (auxotrophy): HUM
In short: as §1

[14] = test system: Saccharomyces cerevisiae BY4741 SeMeCo community; assay: z-score of subpopulation abundance vs DMSO median, subpopulation auxotrophic for LUM; higher = larger share of this subpopulation than in DMSO controls; settings: 10 µM; 24 h; SM minimal medium; subpopulation (auxotrophy): LUM
In short: as §1

[15] = test system: Saccharomyces cerevisiae BY4741 SeMeCo community; assay: z-score of subpopulation abundance vs DMSO median, subpopulation auxotrophic for HLUM; higher = larger share of this subpopulation than in DMSO controls; settings: 10 µM; 24 h; SM minimal medium; subpopulation (auxotrophy): HLUM
In short: as §1

[16] = test system: Saccharomyces cerevisiae BY4741 SeMeCo community; assay: z-score of subpopulation abundance vs DMSO median, subpopulation auxotrophic for L; higher = larger share of this subpopulation than in DMSO controls; settings: 10 µM; 24 h; SM minimal medium; subpopulation (auxotrophy): L
In short: as §1

CCC(C)(C)C(=O)O[C@H]1C[C@@H](C)C=C2C=C[C@H](C)[C@H](CC[C@@H]3C[C@@H](O)CC(=O)O3)[C@H]21 [Simvastatin]
mean cell size [1]: 11.7 ± 0.28 | z-score of prototroph abundance [2]: -1.66 | z-score of subpopulation abundance [3]: -0.68 | z-score of subpopulation abundance [4]: 0.43 | z-score of subpopulation abundance [5]: 0.79 | z-score of subpopulation abundance [6]: 1.71 | z-score of subpopulation abundance [7]: -0.1 | z-score of subpopulation abundance [8]: 2.47 | z-score of subpopulation abundance [9]: 1.53 | z-score of subpopulation abundance [10]: 0.62 | z-score of subpopulation abundance [11]: 1.65 | z-score of subpopulation abundance [12]: 3.79 | z-score of subpopulation abundance [13]: 1.9 | z-score of subpopulation abundance [14]: 1.33 | z-score of subpopulation abundance [15]: 2.55

COc1ccc2cc3[n+](cc2c1OC)CCc1cc2c(cc1-3)OCO2 [Berberine chloride]
mean cell size [1]: 12.5 ± 0.26 | z-score of subpopulation abundance [3]: 0.33 | z-score of subpopulation abundance [16]: 0.44 | z-score of subpopulation abundance [4]: -0.13 | z-score of subpopulation abundance [6]: -0.32 | z-score of subpopulation abundance [8]: -0.15 | z-score of subpopulation abundance [9]: -0.79 | z-score of subpopulation abundance [10]: -0.09 | z-score of subpopulation abundance [13]: -0.38 | z-score of subpopulation abundance [14]: -0.34 | z-score of subpopulation abundance [15]: -0.12

CCCCOc1cc(C(=O)OCCN(CC)CC)ccc1N [Oxybuprocaine HCl]
z-score of prototroph abundance [2]: -0.08 | z-score of subpopulation abundance [3]: 0.72 | z-score of subpopulation abundance [16]: 0.22 | z-score of subpopulation abundance [4]: -0.29 | z-score of subpopulation abundance [5]: -0.22 | z-score of subpopulation abundance [7]: 0.31 | z-score of subpopulation abundance [8]: 0.19 | z-score of subpopulation abundance [9]: 0.6 | z-score of subpopulation abundance [10]: -0.55 | z-score of subpopulation abundance [11]: 0.21 | z-score of subpopulation abundance [12]: 1.25 | z-score of subpopulation abundance [13]: 0.57 | z-score of subpopulation abundance [15]: 0.34

CNCCCN1c2ccccc2CCc2ccccc21 [Desipramine Hydrochloride]
mean cell size [1]: 12.2 ± 0.14 | z-score of prototroph abundance [2]: -0.16 | z-score of subpopulation abundance [3]: 1.14 | z-score of subpopulation abundance [4]: -0.08 | z-score of subpopulation abundance [5]: 0.31 | z-score of subpopulation abundance [7]: 0.26 | z-score of subpopulation abundance [10]: -0.43 | z-score of subpopulation abundance [11]: 0.02 | z-score of subpopulation abundance [12]: -0.1 | z-score of subpopulation abundance [13]: 0.16 | z-score of subpopulation abundance [14]: -0.63 | z-score of subpopulation abundance [15]: -0.78

CCCN1C[C@H](C)[C@@H](O)[C@](C)(O)[C@@H](CC)OC(=O)[C@H](C)[C@@H](O[C@H]2C[C@@](C)(OC)[C@@H](O)[C@H](C)O2)[C@H](C)[C@@H](O[C@@H]2O[C@H](C)C[C@H](N(C)C)[C@H]2O)[C@](C)(O)C[C@H]1C [Gamithromycin]
mean cell size [1]: 12.3 ± 0.13 | z-score of prototroph abundance [2]: -0.29 | z-score of subpopulation abundance [16]: 0.42 | z-score of subpopulation abundance [4]: -0.04 | z-score of subpopulation abundance [5]: 2.25 | z-score of subpopulation abundance [6]: -0.16 | z-score of subpopulation abundance [7]: 0.13 | z-score of subpopulation abundance [8]: 0.24 | z-score of subpopulation abundance [9]: -0.26 | z-score of subpopulation abundance [10]: -0.02 | z-score of subpopulation abundance [11]: 0.97 | z-score of subpopulation abundance [12]: -0.18 | z-score of subpopulation abundance [13]: 0.28 | z-score of subpopulation abundance [14]: -0.04 | z-score of subpopulation abundance [15]: -0.18

CCCN[C@H]1CCc2nc(N)sc2C1 [Pramipexole]
mean cell size [1]: 12.3 ± 0.16 | z-score of prototroph abundance [2]: -0.22 | z-score of subpopulation abundance [3]: -0.13 | z-score of subpopulation abundance [4]: 0.72 | z-score of subpopulation abundance [6]: 0.21 | z-score of subpopulation abundance [7]: -0.62 | z-score of subpopulation abundance [8]: 0.07 | z-score of subpopulation abundance [9]: 1.27 | z-score of subpopulation abundance [10]: 0.05 | z-score of subpopulation abundance [11]: 0.63 | z-score of subpopulation abundance [12]: 0.06 | z-score of subpopulation abundance [13]: 0.71 | z-score of subpopulation abundance [14]: 0.35 | z-score of subpopulation abundance [15]: 0.18

CC[C@@H](CO)NCCN[C@@H](CC)CO [Ethambutol 2HCl]
mean cell size [1]: 12.46 ± 0.11 | z-score of prototroph abundance [2]: -0.36 | z-score of subpopulation abundance [3]: -0.81 | z-score of subpopulation abundance [4]: 1.13 | z-score of subpopulation abundance [5]: -1.02 | z-score of subpopulation abundance [7]: 0.23 | z-score of subpopulation abundance [8]: -0.9 | z-score of subpopulation abundance [9]: 0.27 | z-score of subpopulation abundance [10]: 1.23 | z-score of subpopulation abundance [11]: 0.36 | z-score of subpopulation abundance [13]: 0.7 | z-score of subpopulation abundance [14]: 1.15 | z-score of subpopulation abundance [15]: 0.6
